Growth data for eight molecules are collected here from PubChem BioAssay (NCI).

The panel holds about 83,000 compounds, 20% with a hit somewhere; the sample as a whole holds those more often.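 Negative percent growth values reflect cell death: -40 means 40% of the cells present at the start died, and -100 means all died.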 A number with no mark means an inactive call. Calls of active or inactive are those of the source. The calls were made as follows: active = growth percent below 10; inactive = the rest.

Some test systems named below: NCI-H226 lung; NCI-H322M lung; HOP-62 NSCLC; NCI-H460 lung; HOP-92 NSCLC; A549/ATCC NSCLC; 786-0 renal; COLO 205 colon; DU-145 prostate; K-562 leukemia; MALME-3M melanoma; MDA-MB-231 breast; RXF 393 renal; SF-268 CNS; SF-295 CNS; SF-539 CNS; UACC-257 melanoma; M14 melanoma; HCT-15 colon; NCI-H522 lung.
Assay in all cases: NCI-60 one-dose screen, 48 h (100 = growth as untreated, 0 = no growth, -100 = all killed)
Holding throughout (settings): 10 µM unless noted

Take `Cc1nc(-c2cc3ccccc3oc2=O)ccc1C(=O)/C=C/c1ccc(N2CCOCC2)cc1`: the growth in the assay on NCI-H226 lung is 88.3%; with NCI-H322M lung, 107%; in the assay with HOP-62 NSCLC, 90.8%; in the assay on NCI-H460 lung, 89.7%; with HOP-92 NSCLC it was 80%; with A549/ATCC NSCLC, 91.6%. For the same molecule, the growth was 75.3% with 786-0 renal; 91.6% in the assay with COLO 205 colon; 91.1% in the assay with DU-145 prostate; 38% with K-562 leukemia; 57.5% with MALME-3M melanoma; 54.3% in the assay on MDA-MB-231 breast. Further, the growth in the assay on RXF 393 renal was 89.6%; in the assay with SF-268 CNS, 75.3%; with SF-295 CNS it was 66%; with SF-539 CNS, 45.2%; with UACC-257 melanoma, 89%; with M14 melanoma, 45.6%. Further, in the assay with HCT-15 colon, the growth is 54.5%.
For `O=C(N/N=C/c1ccco1)c1[nH]c2ccc(Br)cc2c1-c1ccccc1`, the growth in the assay with NCI-H226 lung was 50.1%; in the assay with NCI-H322M lung, 42.1%; in the assay with HOP-62 NSCLC, 35.4%; in the assay with NCI-H460 lung, 2.19% (active); in the assay with HOP-92 NSCLC, 48.7%; in the assay with A549/ATCC NSCLC it was 35.4%. The growth with 786-0 renal was 16.4%; with COLO 205 colon it was -35.2% (active); in the assay on DU-145 prostate it was 13.4%; in the assay with K-562 leukemia, 8.75% (active); in the assay with MALME-3M melanoma it was 54.9%; in the assay with MDA-MB-231 breast, 6.62% (active). For the same molecule, the growth is 62.2% with RXF 393 renal; 29.9% with SF-268 CNS; 21.8% with SF-295 CNS; -15.1% (active) in the assay with SF-539 CNS; 72.5% in the assay on UACC-257 melanoma; 11.6% with M14 melanoma. In addition, in the assay on HCT-15 colon, the growth is 10.4%.
With `COc1ccccc1C(=O)CSc1nc(Nc2ccc(S(N)(=O)=O)cc2)c2ccccc2n1`, the growth was 94.9% in the assay on NCI-H226 lung; 82.6% in the assay with NCI-H322M lung; 86.7% in the assay with HOP-62 NSCLC; 85.1% in the assay with NCI-H460 lung; 89.6% in the assay with HOP-92 NSCLC; 90.5% in the assay with NCI-H522 lung. In addition, the growth with A549/ATCC NSCLC was 98.5%; in the assay with 786-0 renal, 91%; in the assay with DU-145 prostate it was 96.9%; in the assay on K-562 leukemia, 85.7%; in the assay with MALME-3M melanoma, 90.2%; in the assay with MDA-MB-231 breast, 77.3%. Also, the growth in the assay on RXF 393 renal was 97.1%; in the assay with SF-268 CNS, 89.9%; in the assay with SF-295 CNS it was 97.6%; in the assay on SF-539 CNS it was 81.2%; with UACC-257 melanoma, 111%; with M14 melanoma, 94.1%. In addition, the growth in the assay with HCT-15 colon was 92.4%.
With `N#Cc1nc(-c2ccccc2)oc1N1CCC(CO)C1` (configuration not stated), the growth in the assay with NCI-H226 lung was 92.6%; with NCI-H322M lung, 88.4%; in the assay on HOP-62 NSCLC it was 107%; in the assay on NCI-H460 lung it was 103%; in the assay with HOP-92 NSCLC it was 129%; in the assay with A549/ATCC NSCLC it was 95.2%. Also, the growth was 101% with 786-0 renal; 116% with COLO 205 colon; 104% with DU-145 prostate; 114% in the assay on K-562 leukemia; 94.3% in the assay on MALME-3M melanoma; 101% in the assay with MDA-MB-231 breast. In addition, the growth is 100% in the assay with RXF 393 renal; 97.7% with SF-268 CNS; 105% in the assay on SF-295 CNS; 93.9% in the assay with SF-539 CNS; 105% in the assay with UACC-257 melanoma; 106% with M14 melanoma. Besides, the growth with HCT-15 colon is 104%.
Regarding `COc1cc(/C=C/C(=O)c2cc(OC)c(OC)c(OC)c2)ccc1Oc1nc(NCCO)nc(N2CCOCC2)n1`, the growth with NCI-H226 lung is -1.45% (active); in the assay with NCI-H322M lung it was 24%; in the assay with HOP-62 NSCLC, 1.11% (active); in the assay with NCI-H460 lung, -51.6% (active); with HOP-92 NSCLC it was 13.5%; in the assay on NCI-H522 lung it was -11.1% (active). Moreover, the growth with A549/ATCC NSCLC is 6.84% (active); in the assay on 786-0 renal it was -5.28% (active); with DU-145 prostate it was 12.6%; in the assay on K-562 leukemia it was 8.97% (active); in the assay with MALME-3M melanoma, 29%; with MDA-MB-231 breast, 19.4%. For the same molecule, the growth is -25.7% (active) in the assay with RXF 393 renal; 9.81% (active) in the assay on SF-268 CNS; 12.6% in the assay on SF-295 CNS; -5.48% (active) in the assay with SF-539 CNS; 47.8% in the assay with UACC-257 melanoma; -19.1% (active) in the assay on M14 melanoma. Further, the growth in the assay on HCT-15 colon is -9.13% (active).
As for `CC(C)(C)Nc1nc2c(OCCc3ccccc3)cccn2c1-c1ccccc1Cl`, the growth is -0.3% (active) with NCI-H226 lung; 8.57% (active) with NCI-H322M lung; -22.1% (active) with HOP-62 NSCLC; 0.335% (active) in the assay on NCI-H460 lung; -74.8% (active) in the assay on HOP-92 NSCLC; 11.6% with A549/ATCC NSCLC. Moreover, the growth with 786-0 renal was 6.01% (active); in the assay on COLO 205 colon, -76.6% (active); with DU-145 prostate it was 21.1%; with K-562 leukemia, 0.922% (active); with MALME-3M melanoma, -32% (active); in the assay with MDA-MB-231 breast it was -32.6% (active). In addition, the growth in the assay with RXF 393 renal was -43.6% (active); in the assay with SF-268 CNS it was 22.9%; with SF-295 CNS, -56.8% (active); with SF-539 CNS it was -74.7% (active); in the assay with UACC-257 melanoma, 1.9% (active); with M14 melanoma, 0.193% (active). Also, the growth in the assay on HCT-15 colon was -72.1% (active).
With `NC(=O)c1cc(-c2ccc3ncnc(N4CCc5cc(F)c(Cl)cc54)c3c2)cnc1N`, the growth with NCI-H226 lung is 9.39% (active); with NCI-H322M lung it was -3.06% (active); in the assay with HOP-62 NSCLC it was 27.9%; in the assay with NCI-H460 lung, 20%; in the assay on HOP-92 NSCLC, 15.8%; in the assay on A549/ATCC NSCLC, 16.9%. In addition, the growth with 786-0 renal was 12.8%; in the assay on COLO 205 colon, 54.8%; in the assay on DU-145 prostate it was 14.3%; in the assay on K-562 leukemia, 35.2%; in the assay on MALME-3M melanoma, 25.1%; in the assay on MDA-MB-231 breast it was 34.5%. The growth is -17.5% (active) in the assay with RXF 393 renal; 27.6% with SF-268 CNS; 25.3% with SF-295 CNS; -23.4% (active) with SF-539 CNS; 54.8% in the assay on UACC-257 melanoma; 38.3% in the assay with M14 melanoma. For the same molecule, the growth with HCT-15 colon was 25.8%.
As for `Cc1c(NC(=O)CSc2nc3sc4c(c3c(=O)n2-c2ccc(Cl)cc2)CCCC4)c(=O)n(-c2ccccc2)n1C`, the growth in the assay on NCI-H226 lung was 108%; with NCI-H322M lung, 94.9%; in the assay with HOP-62 NSCLC, 99.3%; in the assay with NCI-H460 lung, 96.8%; in the assay on HOP-92 NSCLC it was 96.3%; with NCI-H522 lung, 96.8%. For the same molecule, the growth was 81.2% with A549/ATCC NSCLC; 102% in the assay on 786-0 renal; 89.4% in the assay with DU-145 prostate; 90.2% with K-562 leukemia; 102% in the assay with MALME-3M melanoma; 93.4% with MDA-MB-231 breast. Also, the growth was 104% with RXF 393 renal; 80.3% with SF-268 CNS; 95.5% in the assay with SF-295 CNS; 89.5% in the assay with SF-539 CNS; 102% with UACC-257 melanoma; 95.2% in the assay on M14 melanoma. In the assay on HCT-15 colon, the growth is 93.3%.
